# Data published in PubChem BioAssay (NCI).
# This is part of a sample that, as a whole, favours compounds with a hit. Of some 83,000 tested, about 20% had one in any assay.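 Note: values are percent growth. 100 is the growth of untreated cells, values between 100 and 0 indicate rising inhibition; between -100 and 0 indicates cell death.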 Active and inactive are the calls of the source. The calls were made as follows: active = growth percent below 10; inactive = the rest.
# Test system: MDA-MB-468 breast
# Experiment: NCI-60 one-dose screen, 48 h (100 = growth as untreated, 0 = no growth, -100 = all killed)
# Conditions: 10 µM unless noted
row,Structure (SMILES),growth
1,N#Cc1ncc(-c2cc(F)ccc2F)c(NC2CCCCCC2)n1,90.3% (inactive)
2,CC(=O)NCC(=O)N1[C@@H]2CC[C@H]1c1ccc(Nc3ncc(C(F)(F)F)c(NC4CCC4)n3)cc12,72% [2.5 µM] (inactive)
3,NC(=O)N/N=C/c1ccc(Br)o1,109% (inactive)
